Inconclusive results are not listed. A number with no mark means an inactive call. Active and inactive are the calls of the source. Calls follow the shape of the dose curve; as a rule, active = well fitted cell-killing curve with a large enough effect; inconclusive = small, poorly fitted or top-dose-only effect, or effect the other way; inactive = no such curve, though single readings can be large or run the other way.
assay: Quantitative High-Throughput drug screen in 47 multiple myeloma cell lines against the NCATS MIPE library collection: Delta47_JCRB cell viability assay (AID 1918925; also: nearly all actives have a fitted effect of over 45% in size); conditions: Delta47 myeloma viability, CellTiter-Glo ATP, 48 h; series mostly up to 45.8 µM; viability (% of DMSO): at the top concentration
Summary of the method: (§1)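 CellTiter-Glo luminescence (ATP) after 48 h compound exposure, 37C/5% CO2; 500 cells/well; MIPE 4.0 approved/investigational drugs pinned in; DMSO = 100%, media only = 0% viability.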
Potency is read from the fitted curve at half-maximal effect.

SMILES | viability (% of DMSO) [%] | Potency
Cc1cn([C@@H]2C[C@@H](O)[C@H](CO)O2)c(=O)[nH]c1=O | 110 | –
Cc1cccc(-c2[nH]c(C(C)(C)C)nc2-c2ccc3c(c2)OCO3)n1 | – | 1.32 µM (active)
CCCCC[C@H](O)C=C[C@H]1[C@H](O)CC(=O)[C@H]1CCCCCCC(=O)O | 123 | –
C[C@@H](O)[C@H]1C(=O)N2C(C(=O)OCOC(=O)C(C)(C)C)=C(SC3CN(C4=NCCS4)C3)[C@H](C)[C@H]12 | 85.6 | –
N#CC(c1ccnc(NCCc2cccnc2)n1)c1nc2ccccc2s1 (configuration not stated) | – | 11.8 µM (active)
CC1(C)OC2CC3C4CC(F)C5=CC(=O)C=CC5(C)C4C(O)CC3(C)[C@]2(C(=O)CO)O1 (some centres not stated) | 90.7 | –
CC[C@H](C)C(=O)O[C@H]1C[C@H](O)C=C2C=C[C@H](C)[C@H](CC[C@@H](O)C[C@@H](O)CC(=O)O)[C@H]21 | 95.9 | –
CN1CC(=O)N2C(Cc3c([nH]c4ccccc34)[C@H]2c2ccc3c(c2)OCO3)C1=O (some centres not stated) | 112 | –
C[C@@]1(c2cc(-c3cncnc3)c(F)cc2F)CCSC(N)=N1 | 132 | –
COc1cc2ncn(-c3cc(OCc4ccccc4S(C)(=O)=O)c(C#N)s3)c2cc1OC | 85.5 | –

assay: Quantitative High-Throughput drug screen in 47 multiple myeloma cell lines against the NCATS MIPE library collection: EJM_DSMZ cell viability assay (AID 1918926; also: nearly all actives have a fitted effect of over 30% in size); conditions: EJM myeloma cell viability, CellTiter-Glo ATP, 48 h; series mostly up to 45.8 µM; viability, % of control: at the top concentration
Summary of the method: as §1

SMILES | Potency | viability, % of control [%]
C=CC(=O)Nc1cccc(Sc2nc(Nc3ccc(N4CCN(C)CC4)cc3)ncc2Cl)c1 | 18.7 µM (active) | –
N#Cc1ccc(Oc2ccc3c(c2)COB3O)cc1 | – | 79
C[C@@H](NC(=O)c1ncnc(N)c1Cl)c1ncc(C(=O)Nc2cc(C(F)(F)F)c(Cl)cn2)s1 | – | 98.7
NC1(C(=O)N[C@@H](CCO)c2ccc(Cl)cc2)CCN(c2ncnc3[nH]ccc23)CC1 | 10.5 µM (active) | –
CC(C)=CCCC(C)=CCCC(C)=CCCC(C)=CCCC(C)=CCCC(C)=CCCC(C)=CCCC(C)=CCCC(C)=CCO | – | 104
CC(=O)OCC(=O)[C@@]12OC(C)(C)O[C@H]1C[C@H]1[C@@H]3C[C@H](F)C4=CC(=O)C=C[C@]4(C)[C@@]3(F)[C@@H](O)C[C@@]12C | – | 88.5
CCCCCOC(=O)Nc1nc(=O)n([C@@H]2O[C@H](C)[C@@H](O)C2O)cc1F (some centres not stated) | – | 96.5
CCOC(=O)[C@H](CCc1ccccc1)N[C@@H](C)C(=O)N1CCCC1C(=O)O (some centres not stated) | – | 118
CCCCC(F)(F)[C@@]1(O)CC[C@H]2[C@H](CC(=O)[C@@H]2CCCCCCC(=O)O)O1 | – | 96.3
O=C(Nc1cccc(C(F)(F)F)c1)Nc1cc(S(=O)(=O)NC2CC2)ccc1-c1ccsc1 | – | 89.9
Cc1nc2c([nH]1)CCN(C(=O)c1ccc(NC(=O)c3ccccc3-c3ccccc3)cc1)c1ccccc1-2 | – | 89.2
CCN(CC)CCCCNc1nc2cc(Cl)c(Cl)cc2nc1-c1ccc(-c2cccs2)s1 | 11.8 µM (active) | –
COc1cc(CNC(=O)CCCCC=CC(C)C)ccc1O | 10.5 µM (active) | –
Cc1cccc2c1CC[C@H](CN1CCC(c3c(Cl)cccc3Cl)CC1)C[C@@H]2O | 18.7 µM (active) | –
O=S(=O)(O)c1ccc2cc(N=Nc3cc(S(=O)(=O)O)c4cccnc4c3O)ccc2c1 | 16.6 µM (active) | –
Cc1cn([C@@H]2C[C@@H](O)[C@H](CO)O2)c(=O)[nH]c1=O | – | 90.5
Cc1cccc(-c2[nH]c(C(C)(C)C)nc2-c2ccc3c(c2)OCO3)n1 | 11.8 µM (active) | –
CCCCC[C@H](O)C=C[C@H]1[C@H](O)CC(=O)[C@H]1CCCCCCC(=O)O | – | 93.9
C[C@@H](O)[C@H]1C(=O)N2C(C(=O)OCOC(=O)C(C)(C)C)=C(SC3CN(C4=NCCS4)C3)[C@H](C)[C@H]12 | – | 108
N#CC(c1ccnc(NCCc2cccnc2)n1)c1nc2ccccc2s1 (configuration not stated) | 18.7 µM (active) | –
CC1(C)OC2CC3C4CC(F)C5=CC(=O)C=CC5(C)C4C(O)CC3(C)[C@]2(C(=O)CO)O1 (some centres not stated) | – | 92
COC(=O)N1CCN(Cc2cccc(NC(=O)Nc3ccc(C)nc3)c2F)CC1 | – | 87.3
CCN1C[C@H](C)n2c(c(O)c3c(=O)n(Cc4ccc(F)c(Cl)c4)nc(C(=O)NC)c32)C1=O | – | 123
CC[C@H](C)C(=O)O[C@H]1C[C@H](O)C=C2C=C[C@H](C)[C@H](CC[C@@H](O)C[C@@H](O)CC(=O)O)[C@H]21 | – | 110
CN1CC(=O)N2C(Cc3c([nH]c4ccccc34)[C@H]2c2ccc3c(c2)OCO3)C1=O (some centres not stated) | – | 81.9
C[C@@]1(c2cc(-c3cncnc3)c(F)cc2F)CCSC(N)=N1 | – | 100
Cc1ccccc1C(=O)c1ccc(Nc2ccc(Br)cc2N)cc1Cl | 14.8 µM (active) | –
COc1cc2ncn(-c3cc(OCc4ccccc4S(C)(=O)=O)c(C#N)s3)c2cc1OC | 3.72 µM (active) | –

assay: Quantitative High-Throughput drug screen in 47 multiple myeloma cell lines against the NCATS MIPE library collection: AMO1_DSMZ cell viability assay (AID 1918927; also: nearly all actives have a fitted effect of over 30% in size); conditions: AMO1 myeloma cells viability, CellTiter-Glo ATP luminescence, 48 h; series mostly up to 45.8 µM; viability, % of DMSO: at the top concentration
Summary of the method: as §1

SMILES | Potency | viability, % of DMSO [%]
CCc1cccc(CC)c1NC(=O)N1Cc2[nH]nc(NC(=O)c3ccc(N4CCN(C)CC4)cc3)c2C1 | 7.43 µM (active) | –
N#Cc1ccc(Oc2ccc3c(c2)COB3O)cc1 | 20.9 µM (active) | –
Cc1cc(C(C)Nc2ccccc2)c2nc(N3CCOCC3)cc(=O)n2c1 (configuration not stated) | 18.7 µM (active) | –
C[C@@H](NC(=O)c1ncnc(N)c1Cl)c1ncc(C(=O)Nc2cc(C(F)(F)F)c(Cl)cn2)s1 | 10.5 µM (active) | –
NC1(C(=O)N[C@@H](CCO)c2ccc(Cl)cc2)CCN(c2ncnc3[nH]ccc23)CC1 | 1.87 µM (active) | –
CC(C)=CCCC(C)=CCCC(C)=CCCC(C)=CCCC(C)=CCCC(C)=CCCC(C)=CCCC(C)=CCCC(C)=CCO | – | 110
CC(=O)OCC(=O)[C@@]12OC(C)(C)O[C@H]1C[C@H]1[C@@H]3C[C@H](F)C4=CC(=O)C=C[C@]4(C)[C@@]3(F)[C@@H](O)C[C@@]12C | – | 110
c1ccc(-c2oc3ncnc(NC[C@@H]4CCCO4)c3c2-c2ccccc2)cc1 | – | 108
CCCCCOC(=O)Nc1nc(=O)n([C@@H]2O[C@H](C)[C@@H](O)C2O)cc1F (some centres not stated) | – | 87.6
Nc1[nH]nc2nnc(-c3c(-c4ccccc4)nn4ccccc34)cc12 | 1.66 µM (active) | –
CCOC(=O)[C@H](CCc1ccccc1)N[C@@H](C)C(=O)N1CCCC1C(=O)O (some centres not stated) | – | 128
CCCCC(F)(F)[C@@]1(O)CC[C@H]2[C@H](CC(=O)[C@@H]2CCCCCCC(=O)O)O1 | – | 116
Cc1nc2c([nH]1)CCN(C(=O)c1ccc(NC(=O)c3ccccc3-c3ccccc3)cc1)c1ccccc1-2 | 18.7 µM (active) | –
CCN(CC)CCCCNc1nc2cc(Cl)c(Cl)cc2nc1-c1ccc(-c2cccs2)s1 | 6.62 µM (active) | –
COc1cc(CNC(=O)CCCCC=CC(C)C)ccc1O | – | 102
O=S(=O)(O)c1ccc2cc(N=Nc3cc(S(=O)(=O)O)c4cccnc4c3O)ccc2c1 | – | 105
Cc1cn([C@@H]2C[C@@H](O)[C@H](CO)O2)c(=O)[nH]c1=O | – | 84.6
Cc1cccc(-c2[nH]c(C(C)(C)C)nc2-c2ccc3c(c2)OCO3)n1 | – | 118
CCCCC[C@H](O)C=C[C@H]1[C@H](O)CC(=O)[C@H]1CCCCCCC(=O)O | – | 124
C[C@@H](O)[C@H]1C(=O)N2C(C(=O)OCOC(=O)C(C)(C)C)=C(SC3CN(C4=NCCS4)C3)[C@H](C)[C@H]12 | – | 95.9
N#CC(c1ccnc(NCCc2cccnc2)n1)c1nc2ccccc2s1 (configuration not stated) | 6.62 µM (active) | –
CC1(C)OC2CC3C4CC(F)C5=CC(=O)C=CC5(C)C4C(O)CC3(C)[C@]2(C(=O)CO)O1 (some centres not stated) | – | 93.7
CCN1C[C@H](C)n2c(c(O)c3c(=O)n(Cc4ccc(F)c(Cl)c4)nc(C(=O)NC)c32)C1=O | – | 131
CNC(=O)c1cc(Oc2ccc(NC(=O)Nc3ccc(Cl)c(C(F)(F)F)c3)c(F)c2)ccn1 | 5.9 µM (active) | –
CC[C@H](C)C(=O)O[C@H]1C[C@H](O)C=C2C=C[C@H](C)[C@H](CC[C@@H](O)C[C@@H](O)CC(=O)O)[C@H]21 | – | 119
CN1CC(=O)N2C(Cc3c([nH]c4ccccc34)[C@H]2c2ccc3c(c2)OCO3)C1=O (some centres not stated) | – | 97.4
C[C@@]1(c2cc(-c3cncnc3)c(F)cc2F)CCSC(N)=N1 | 14.8 µM (active) | –
Cc1ccccc1C(=O)c1ccc(Nc2ccc(Br)cc2N)cc1Cl | 0.833 µM (active) | –
COc1cc2ncn(-c3cc(OCc4ccccc4S(C)(=O)=O)c(C#N)s3)c2cc1OC | – | 101
